Screening data: PubChem, several laboratories
Sampled rows, rich in hits. Any-hit rate of the full collection: about 0.82%.
cardiac RTF act: cardiac RTF calcium sensitivity activators, primary screen, biochemical, IANBD-TnC fluorescence, EC20 calcium. 0.24% of 340,000 active. Troponin I, cardiac muscle (Homo sapiens) + Troponin T, cardiac muscle (Homo sapiens) + …. IANBD-labeled TnC RTF fluorescence at EC20 calcium; 0% EC20 calcium, 100% full calcium. activation, % at 7.2 µM;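 active = activation above the mean over all tested compounds plus 3 SD, cut at about 30% in these data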;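 also: rise in fluorescence read as greater calcium sensitivity of cardiac thin filaments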
E coli Lon inh: inhibitors of E. coli Lon protease, primary screen, biochemical, fluorescence polarization; P0A9M0; purified E. coli Lon protease; inhibition, % at 7.94 µM; 0.42% of 360,000 active; in the data active = inhibition above about 13%, passing the limit was not always enough
RTF Ca sens inh: cardiac RTF calcium sensitivity inhibitors, primary screen, biochemical, IANBD-TnC fluorescence, EC70 calcium. 0.12% of 340,000 active. inhibition, % at 7.15 µM. IANBD-labeled cardiac RTF, Ca2+ fluorescence;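 active = inhibition above the mean inhibition of all tested compounds plus 3 SD, cut at about 17% in these data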;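 also: assay run at fixed EC70 calcium of 1.6 mM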
Keap1 Nrf2 FP: Keap1-Nrf2 protein-protein interaction inhibitors, primary screen, biochemical, fluorescence polarization, single point | 0.15% of 340,000 active | Keap1 Kelch-Nrf2 peptide fluorescence polarization, 1536-well | inhibition, % at 9.4 µM | Kelch-like ECH-associated protein 1 (Homo sapiens), Q14145 | AID 504523, 2011; in the data active = inhibition above about 12%;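 also: human Keap1 Kelch domain with fluorescein labeled Nrf2 9mer peptide probe; higher means more block of Keap1 binding to Nrf2 peptide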
Target sequence (Q14145 whole entry, looked up, the tested form may be a part): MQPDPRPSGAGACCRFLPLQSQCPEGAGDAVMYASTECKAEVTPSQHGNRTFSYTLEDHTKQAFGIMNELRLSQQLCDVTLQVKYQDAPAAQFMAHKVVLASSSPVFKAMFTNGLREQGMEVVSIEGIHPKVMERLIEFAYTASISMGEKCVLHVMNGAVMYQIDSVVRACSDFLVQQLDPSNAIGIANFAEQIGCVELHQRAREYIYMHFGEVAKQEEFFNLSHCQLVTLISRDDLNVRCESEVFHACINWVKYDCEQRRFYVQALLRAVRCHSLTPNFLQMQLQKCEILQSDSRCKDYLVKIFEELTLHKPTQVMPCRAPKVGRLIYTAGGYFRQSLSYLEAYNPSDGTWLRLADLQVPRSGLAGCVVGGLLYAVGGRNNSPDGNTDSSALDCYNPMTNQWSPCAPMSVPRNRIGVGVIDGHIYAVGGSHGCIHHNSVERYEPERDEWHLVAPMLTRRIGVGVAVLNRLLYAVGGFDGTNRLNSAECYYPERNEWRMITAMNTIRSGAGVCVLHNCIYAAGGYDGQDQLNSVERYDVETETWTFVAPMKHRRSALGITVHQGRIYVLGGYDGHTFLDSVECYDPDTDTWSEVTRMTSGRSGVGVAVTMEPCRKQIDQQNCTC
C-LANA FP: inhibitors of KSHV C-LANA binding to DNA, primary screen, biochemical, fluorescence polarization, FAM-LBS DNA, MBP-C-LANA, single point. Kaposi's sarcoma herpesvirus LANA C-terminal domain (residues 932-1162) DNA binding. inhibition, % at 9 µM. 0.078% of 340,000 active;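 active = highest replicate inhibition at or above 60% at 9 µM, even if other replicates fall short; inactive = all replicates below 60% inhibition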
Keap1 Kelch bind: Keap1 Kelch domain binders by thermal stabilisation, dose response, biophysical, thermal shift, RT-PCR instrument, cherry-pick | shares compounds with Keap1 Nrf2 FP | delta Tm; hits give high values | max delta Tm, degrees C | 8% of 400 active; in the data active = max delta Tm above about 0.48 degrees C
Sypro dye melt: Sypro Orange dye melt without protein, dose response, artefact control for Keap1-Nrf2 interaction inhibitor project, biochemical, thermal shift counterscreen, cherry-pick | delta Tm, degrees C (test concentration not listed) | 140 tested, under 10 active | Sypro Orange dye-only thermal melt, no protein, delta Tm; top dose 26 µM | shares compounds with Keap1 Nrf2 FP;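 active = at highest dose tested, delta Tm positive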
E coli Lon conf: E. coli Lon protease inhibitor retest, confirmation, biochemical, fluorescence polarization; inhibition, % at 7.94 µM; 31% of 1,400 active; purified E. coli Lon; shares compounds with E coli Lon inh; in the data active = inhibition above about 16%
Each line names hits and unclear results; the compound was inactive in the other large screens (follow-up assays come after a bar, where shown).

Cc1cc(O)c2c(c1)OC(C)(C)C1=C2CC(C)CC1 (stereo unspecified)	none
CN1CCN(c2ccc([N+](=O)[O-])c3no[n+]([O-])c23)CC1	cardiac RTF act 281.9, E coli Lon inh 130.6, Keap1 Nrf2 FP 55.3, C-LANA FP 81.8 | Keap1 Kelch bind inactive | Sypro dye melt inactive | E coli Lon conf 101.7
Nc1ccc2c3c(cccc13)-c1ccccc1-2	cardiac RTF act 359.4, E coli Lon inh 188.6, Keap1 Nrf2 FP 21.7 | Keap1 Kelch bind inactive | Sypro dye melt inactive | E coli Lon conf active
CC1(O)CCN2C(=O)CCc3cccc1c32 (stereo unspecified)	Keap1 Nrf2 FP 44.0 | Keap1 Kelch bind inactive
CCN1/C(=C/C=C/C2=[N+](CC)c3ccccc3C2(C)C)C(C)(C)c2ccccc21	E coli Lon inh active (no result: cardiac RTF act, RTF Ca sens inh, Keap1 Nrf2 FP, C-LANA FP) | E coli Lon conf active
COc1ccc2c(c1)NP(=S)(c1ccccc1)N2C (stereo unspecified)	E coli Lon inh 53.0 | E coli Lon conf inactive
c1cc2c(cc1N1CCCCC1)C1CC2CCN1 (stereo unspecified)	none
CSc1ccc(CNC(C)C(O)c2ccccc2)cc1 (stereo unspecified)	none
S=P1(Oc2ccccc2)Nc2ccccc2N1	none
CN1C[C@H](CNC(=O)OCc2ccccc2)C[C@@H]2c3cccc4c3c(cn4C)C[C@H]21	E coli Lon inh 75.8 | E coli Lon conf 35.9
CCCCc1ccc(C(=O)O)nc1	Keap1 Nrf2 FP 66.1, C-LANA FP 67.5 | Keap1 Kelch bind inactive
COC(=O)C1=C(c2ccc(F)cc2OCc2ccccc2)C[C@@H]2CC[C@H]1N2C(=O)NCc1ccc([N+](=O)[O-])cc1	none
C[N+]1=C(/C=C/Nc2ccccc2)C(C)(C)c2ccccc21	none
O=C1C(=O)c2ccccc2-c2ccccc21	none
COC(=O)C1=C(c2ccc(F)cc2OCc2ccccc2)C[C@@H]2CC[C@H]1N2C(=O)N1CCC(O)(c2ccc(Cl)cc2)CC1	none
CN1/C(=C\C=C2C(=O)NC(=O)NC2=O)C(C)(C)c2ccccc21	cardiac RTF act 108.7, Keap1 Nrf2 FP 32.4 | Keap1 Kelch bind inactive | Sypro dye melt inactive
COC(=O)C1=C(c2ccc(C(C)=O)cc2)C[C@@H]2CC[C@H]1N2C(=O)NCc1ccc(F)cc1	none
COCCOC(=O)c1c(N)n(Cc2ccco2)c2nc3ccccc3nc12	E coli Lon inh 15.9 | E coli Lon conf inactive
COc1ccc(P2(=O)Nc3ccccc3N2)cc1	none
CC(C)OC(=O)c1c(N)n(Cc2ccco2)c2nc3ccccc3nc12	none
O=[N+]([O-])c1ccc(N(CCO)CCO)c2c1no[n+]2[O-]	E coli Lon inh 65.8 (no result: cardiac RTF act, RTF Ca sens inh, Keap1 Nrf2 FP, C-LANA FP) | E coli Lon conf 31.5
Cn1cc(/C=C2\C(=O)NC(=O)N(c3ccccc3)C2=O)c2ccccc21	Keap1 Nrf2 FP 49.3, C-LANA FP 88.4 | Keap1 Kelch bind inactive
COc1ccccc1N1CCN(Cc2cccc(Br)c2)CC1	none
Cc1nn(CC(C)C)c(Cl)c1C(=O)O	none
CNc1ccc2nc3ccccc3[n+](C)c2c1	E coli Lon inh 94.8 | E coli Lon conf 106.4
C=CCN1C(=O)/C(=C/c2cc(C)n(-c3cccnc3)c2C)C(=O)NC1=S	none
CN1/C(=C\C=Nc2ccccc2)C(C)(C)c2ccccc21	none
C[C@]12CC[C@H](O)CC1=CC(=O)C1C2CC[C@]2(C)C(=O)CCC12 (stereo partly specified)	none
Cc1cc(C=C2C(=O)NC(=O)NC2=O)c(C)n1-c1cccnc1	Keap1 Nrf2 FP 12.5 | Keap1 Kelch bind inactive
Cc1ccc2cc(C=C(C#N)C#N)c(Cl)nc2c1	E coli Lon inh 163.9 | E coli Lon conf 82.9
CN1CC=C2C(C#N)=C(N)C(C#N)(C#N)C(c3ccncc3)C2C1 (stereo unspecified)	E coli Lon inh 57.4, Keap1 Nrf2 FP 15.4 | Keap1 Kelch bind inactive | Sypro dye melt inactive | E coli Lon conf 81.1
COC(=O)C1=C(c2cccc(OCc3ccccc3)c2)C[C@@H]2CC[C@H]1N2C(=O)NCc1cc(C)oc1C(F)(F)F	E coli Lon inh 26.2 | E coli Lon conf inactive
